Read-out in experiment [1]: Thrombomodulin, THBD (gene 7056)
Description: BSK_CASM3C_Thrombomodulin: BioMAP Diversity Plus: CASM3C Assay for Thrombomodulin Biomarker Activity (AID 2283051).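 Further: thrombomodulin protein level measured by ELISA 24 h after dosing.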 The settings on record: primary human coronary artery smooth muscle cells; actives raise or lower the signal.

Read-out in experiment [2]: Tissue Factor, F3 (gene 2152)
In words: BSK_CASM3C_TissueFactor: BioMAP Diversity Plus: CASM3C Assay for Tissue Factor Biomarker Activity (AID 2283052).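 Further: cell surface tissue factor protein level read by ELISA.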 The settings on record: primary human coronary artery smooth muscle cells; actives raise or lower the signal.

Read-out in experiment [3]: Interferon-gamma inducible Protein 10 (IP10), CXCL10 (gene 3627)
Description: BSK_hDFCGF_IP10: BioMAP Diversity Plus: hDFCGF Assay for Interferon-gamma inducible Protein 10 (IP10) Biomarker Activity (AID 2283053). The settings on record: primary human foreskin fibroblasts; actives raise or lower the signal. The method in brief:
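Chemical-treated human skin fibroblasts (primary) were sampled at 24 h for IP-10 by ELISA. Both increases and decreases relative to DMSO were scored.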

Read-out in experiment [4]: Urokinase-type plasminogen activator receptor (uPAR), PLAUR (gene 5329)
In words: BSK_CASM3C_uPAR: BioMAP Diversity Plus: CASM3C Assay for Urokinase-type plasminogen activator receptor (uPAR) Biomarker Activity (AID 2283054).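 Further: cell-surface uPAR protein level quantified by ELISA.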 The settings on record: primary human coronary artery smooth muscle cells; actives raise or lower the signal.

Read-out in experiment [5]: Vascular cell adhesion molecule 1 (VCAM1), VCAM1 (gene 7412)
In words: BSK_CASM3C_VCAM1: BioMAP Diversity Plus: CASM3C Assay for Vascular cell adhesion molecule 1 (VCAM1) Biomarker Activity (AID 2283055).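 Further: VCAM-1 protein level quantified by ELISA on the cells.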 The settings on record: primary human coronary artery smooth muscle cells; actives raise or lower the signal.

Read-out in experiment [6]: Collagen III, COL3A1 (gene 1281)
Description: BSK_hDFCGF_CollagenIII: BioMAP Diversity Plus: hDFCGF Assay for Collagen III Biomarker Activity (AID 2283056). The settings on record: primary human foreskin fibroblasts; actives raise or lower the signal. A digest of the protocol:
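Human foreskin primary fibroblasts were exposed to test chemicals for 24 h, after which collagen III was quantified by ELISA. Activity was fitted bidirectionally against DMSO as negative control and baseline.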

Read-out in experiment [7]: Interleukin-8 (IL8), CXCL8 (gene 3576)
Description: BSK_hDFCGF_IL8: BioMAP Diversity Plus: hDFCGF Assay for Interleukin-8 (IL8) Biomarker Activity (AID 2283058). The settings on record: primary human foreskin fibroblasts; actives raise or lower the signal. A digest of the protocol: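 hDFCGF human dermal fibroblasts; 24 h chemical exposure; IL-8 by ELISA; bidirectional curve fit vs DMSO baseline; gain or loss of signal scored.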

Experiment [8] is described as follows: BSK_hDFCGF_Proliferation: Cell Proliferation Assessment in the BioMAP Diversity Plus: hDFCGF Assay (AID 2283059).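 Further: curves fitted for both rise and fall of signal versus DMSO baseline.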 The settings on record: primary human foreskin fibroblasts. The method in brief: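 This proliferation readout used SRB total-protein staining of human foreskin fibroblasts […], normalized to DMSO with bidirectional curve fitting.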

Read-out in experiment [9]: Macrophage colony-stimulating factor (MCSF), CSF1 (gene 1435)
Description: BSK_hDFCGF_MCSF: BioMAP Diversity Plus: hDFCGF Assay for Macrophage colony-stimulating factor (MCSF) Biomarker Activity (AID 2283060). The settings on record: primary human foreskin fibroblasts; actives raise or lower the signal. The method in brief: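 Human foreskin primary fibroblasts were treated with test chemical for 24 h, and M-CSF was then measured by ELISA. Data were fitted bidirectionally against DMSO as the negative control and activity baseline.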

Experiment [10] in a line: BSK_hDFCGF_SRB: Viability Assessment in the BioMAP Diversity Plus: hDFCGF Assay (AID 2283061).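 Further: cells exposed to compound for 24 h before the read.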 The settings on record: primary human foreskin fibroblasts. A digest of the protocol: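 Human foreskin primary fibroblasts were treated with compound and assessed 24 h after dosing. Total protein was measured by sulforhodamine B staining (0.1% SRB after 10% TCA fixation, 560 nm read) as a cytotoxicity marker, with bidirectional fitting against DMSO baseline.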

Read-out in experiment [11]: TIMP metallopeptidase inhibitor 1 (TIMP1), TIMP1 (gene 7076)
Description: BSK_hDFCGF_TIMP1: BioMAP Diversity Plus: hDFCGF Assay for TIMP metallopeptidase inhibitor 1 (TIMP1) Biomarker Activity (AID 2283062). The settings on record: primary human foreskin fibroblasts; actives raise or lower the signal. A digest of the protocol: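 Primary human foreskin fibroblasts in the hDFCGF system were dosed with compound for 24 h, then TIMP-1 was measured by ELISA. Activity was fitted bidirectionally relative to DMSO control; parallel SRB staining assessed cytotoxicity.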

Read-out in experiment [12]: Monokine induced gamma interferon (MIG), CXCL9 (gene 4283)
In words: BSK_hDFCGF_MIG: BioMAP Diversity Plus: hDFCGF Assay for Monokine induced gamma interferon (MIG) Biomarker Activity (AID 2283063). The settings on record: primary human foreskin fibroblasts; actives raise or lower the signal. The method in brief: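 ELISA read-out of MIG from primary human dermal fibroblasts 24 h post-dosing. Gain or loss of signal fitted bidirectionally, DMSO as baseline.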

Read-out in experiment [13]: Matrix Metallopeptidase 1 (MMP1), MMP1 (gene 4312)
Description: BSK_hDFCGF_MMP1: BioMAP Diversity Plus: hDFCGF Assay for Matrix Metallopeptidase 1 (MMP1) Biomarker Activity (AID 2283064). The settings on record: primary human foreskin fibroblasts; actives raise or lower the signal. A digest of the protocol:
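Human foreskin fibroblasts exposed to chemical for 24 h; MMP1 detected by ELISA, with DMSO as baseline for bidirectional fitting.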

Read-out in experiment [14]: Vascular cell adhesion molecule 1 (VCAM1), VCAM1 (gene 7412)
Description: BSK_hDFCGF_VCAM1: BioMAP Diversity Plus: hDFCGF Assay for Vascular cell adhesion molecule 1 (VCAM1) Biomarker Activity (AID 2283065).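 On AC50: VCAM-1 protein level quantified by ELISA after 24 h chemical exposure.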 The settings on record: primary human foreskin fibroblasts; actives raise or lower the signal. The method in brief: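 Primary human foreskin fibroblasts (hDFCGF system) were dosed with chemical and VCAM-1 was measured by ELISA 24 h later. Bidirectional curve fitting used DMSO as negative control and activity baseline.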

Read-out in experiment [15]: Plasminogen activator inhibitor-1 (PAI1), SERPINE1 (gene 5054)
In words: BSK_hDFCGF_PAI1: BioMAP Diversity Plus: hDFCGF Assay for Plasminogen activator inhibitor-1 (PAI1) Biomarker Activity (AID 2283066). The settings on record: primary human foreskin fibroblasts; actives raise or lower the signal. The method in brief: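 Human skin fibroblast cultures receive chemical for 24 h before PAI-1 is measured by ELISA; signal changes are fitted bidirectionally against DMSO-treated wells.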

Read-out in experiment [16]: Intercellular Adhesion Molecule 1 (ICAM1), ICAM1 (gene 3383)
In words: BSK_KF3CT_ICAM1: BioMAP Diversity Plus: KF3CT Assay for Intercellular Adhesion Molecule 1 (ICAM1) Biomarker Activity (AID 2283067). The settings on record: primary human keratinocytes with fibroblasts; actives raise or lower the signal. A digest of the protocol:
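Human keratinocyte plus foreskin fibroblast primary co-culture was exposed to chemical for 24 h. ICAM-1 was then quantified by ELISA, and the data were fit bidirectionally against DMSO as the negative control and baseline.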

Read-out in experiment [17]: Interferon-gamma inducible Protein 10 (IP10), CXCL10 (gene 3627)
Description: BSK_KF3CT_IP10: BioMAP Diversity Plus: KF3CT Assay for Interferon-gamma inducible Protein 10 (IP10) Biomarker Activity (AID 2283068). The settings on record: primary human keratinocytes with fibroblasts; actives raise or lower the signal. A digest of the protocol: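 Signal is secreted/surface IP-10 by ELISA in a human primary skin co-culture of keratinocytes and foreskin fibroblasts, taken 24 h post-dosing; DMSO served as negative control.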

A short description of experiment [18]: BSK_KF3CT_SRB: Viability Assessment in the BioMAP Diversity Plus: KF3CT Assay (AID 2283069).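 Further: fitted for both signal gain and loss against DMSO baseline.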 The settings on record: primary human keratinocytes with fibroblasts. A digest of the protocol:
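Overt cytotoxicity is assessed as total protein by sulforhodamine B staining in parallel human skin co-cultures at 24 h after dosing. DMSO serves as negative control and baseline.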

Read-out in experiment [19]: Interleukin-1 alpha (IL1a), IL1A (gene 3552)
In words: BSK_KF3CT_IL1a: BioMAP Diversity Plus: KF3CT Assay for Interleukin-1 alpha (IL1a) Biomarker Activity (AID 2283070). The settings on record: primary human keratinocytes with fibroblasts; actives raise or lower the signal. The method in brief: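 Readout is IL-1a level by ELISA, compared bidirectionally with DMSO as baseline. Cells: human keratinocytes co-cultured with foreskin fibroblasts, harvested 24 h post-dose.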

The values that follow come from PubChem BioAssay (EPA / NIEHS).

The structures appear in SMILES notation. “And” between values parts separate entries of the source, which are not always exact repeats. Equal values may be shown once. The source made the active and inactive calls. How the source made its calls: active means hit-call score of the fitted dose curve at least 0.9, where 1 is the maximum; inactive means score below 0.9.

For `CS(=O)(=O)c1ccc([C@@H](CC2CCCC2)C(=O)Nc2cnccn2)cc1Cl`, the outcome in [1], in [2], in experiment [3], in [5], in experiment [6] and in experiment [7] was inactive. Besides, the outcome in experiment [9], in experiment [10], in [11], in [12], in experiment [13] and in experiment [14] was inactive. For the same compound, the outcome in [16], in experiment [17], in [18] and in experiment [19] was inactive. Besides, the AC50 (usually the concentration giving half of the maximal activity seen) in experiment [4] was 26.3 µM (active); in experiment [8], 20 µM (active); in [15], 20 µM (active).
Take `O=C(O)CCC(F)(F)C(F)(F)C(F)(F)C(F)(F)C(F)(F)C(F)(F)F`: the result in [1], in experiment [2], in experiment [3], in [4], in experiment [5] and in experiment [6] was inactive. Moreover, the result in experiment [7], in [8], in experiment [9], in experiment [10], in experiment [11] and in [12] was inactive. For the same compound, the outcome in experiment [13], in experiment [14], in [15], in experiment [16], in experiment [17] and in experiment [18] was inactive. The outcome in [19] was inactive.
With `CCCCCCCCCCCCOS(=O)(=O)O`, the result in [1], in [2], in experiment [4], in [5], in experiment [6] and in experiment [7] was inactive. Further, in [16], the result was inactive. Moreover, the AC50 in [3] was 26.3 µM (active); in experiment [8], 16 µM (active); in experiment [9] it was 30.9 µM (active); in experiment [10], 28 µM (active); in [11], 32 µM (active); in [12] it was 27.7 µM (active). For the same compound, the AC50 in [13] was 32.7 µM (active); in experiment [14], 29.3 µM (active); in experiment [15] it was 33.6 µM (active); in [17], 33.4 µM (active); in experiment [18] it was 33.7 µM (active); in experiment [19], 20 µM (active).
As to `C=CC(=C)CC/C=C(\C)CCC=C(C)C`, the outcome in experiment [1], in experiment [2], in [3], in experiment [4], in experiment [5] and in experiment [7] was inactive. In addition, the outcome in [9], in experiment [10], in [11], in [12], in experiment [13] and in experiment [14] was inactive. Further, the outcome in [15], in experiment [16], in experiment [17], in [18] and in [19] was inactive. The half-maximal activity concentration (AC50) in experiment [6] is 3.62 µM (active); in experiment [8], 6.49 µM (active).
In the case of `N=C(N)c1ccc(OCCCCCOc2ccc(C(=N)N)cc2)cc1`, the result in experiment [1], in experiment [2], in experiment [5], in experiment [6], in experiment [12] and in experiment [16] was inactive. For the same compound, the result in [17], in experiment [18] and in experiment [19] was inactive. Moreover, the half-maximal activity concentration (AC50) in experiment [3] was 17.5 µM (active); in experiment [7] it was 20.9 µM (active); in experiment [8] it was 12.1 µM (active); in experiment [9], 20.6 µM (active); in experiment [10] it was 25.8 µM (active); in experiment [11], 27.2 µM (active). Also, the AC50 in experiment [14] is 28.1 µM (active); in experiment [15], 28.5 µM (active).
Regarding `O=P(O)(O)CCC(F)(F)C(F)(F)C(F)(F)C(F)(F)C(F)(F)C(F)(F)F`, the result in experiment [1], in experiment [2], in experiment [3], in [4], in experiment [5] and in [6] was inactive. Moreover, the outcome in [7], in [9], in [10], in experiment [11], in experiment [12] and in experiment [13] was inactive. In addition, the outcome in [14], in experiment [15], in experiment [16], in experiment [17], in experiment [18] and in [19] was inactive. Also, the AC50 in experiment [8] was 15.8 µM (active) and 19.1 µM (active).
